# Source: PubChem BioAssay (NCI)
# This is part of a sample that, as a whole, favours compounds with a hit. Of some 83,000 tested, about 20% had one in any assay.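 Each cell line was grown in a 96-well plate and treated with one concentration of compound for 48 hours. Values below 10 were considered active.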 A number with no mark means an inactive call. Activity calls are given as the source filed them.
# What was measured:
# Assay in all cases: NCI-60 one-dose screen, 48 h (100 = growth as untreated, 0 = no growth, -100 = all killed)
# Details in all cases: 10 µM unless noted
# HCT-15 colon = test system: HCT-15 colon
# HT29 colon = test system: HT29 colon
# SNB-75 CNS = test system: SNB-75 CNS
# SNB-19 CNS = test system: SNB-19 CNS
# PC-3 prostate = test system: PC-3 prostate
# SK-MEL-5 melanoma = test system: SK-MEL-5 melanoma
# UACC-62 melanoma = test system: UACC-62 melanoma
# LOX IMVI melanoma = test system: LOX IMVI melanoma
# SK-MEL-28 melanoma = test system: SK-MEL-28 melanoma
# U251 CNS = test system: U251 CNS
SMILES,growth (HCT-15 colon),growth (HT29 colon),growth (SNB-75 CNS),growth (SNB-19 CNS),growth (PC-3 prostate),growth (SK-MEL-5 melanoma),growth (UACC-62 melanoma),growth (LOX IMVI melanoma),growth (SK-MEL-28 melanoma),growth (U251 CNS)
Cc1c(C(=O)Nc2nc3ccccc3[nH]2)cnn1-c1ccccn1,104%,66%,104%,101%,93.1%,99.9%,107%,104%,112%,–
O=c1[nH]c2ccccc2cc1-c1nc2ccncc2[nH]1,85.9%,84.5%,58.3%,82.5%,74%,86.7%,80.3%,82.1%,95.7%,–
Cc1c(Cl)cccc1NC(=O)c1sc2nc3c(cc2c1N)CN(Cc1ccccc1)CC3,33.6%,8.14% (active),41.9%,38.4%,43.1%,49.1%,40.2%,40.4%,71.1%,–
C=C(C)[C@@H]1CC[C@]2(C(=O)N=C=S)CC[C@]3(C)[C@H](CC[C@@H]4[C@@]5(C)CCC(=O)C(C)(C)[C@@H]5CC[C@]43C)[C@@H]12,20.3%,15.5%,43.6%,28.1%,20.8%,77.7%,44.5%,41.4%,66%,–
COc1ccc(Cc2nc(C#N)c(N3CCN(c4ccc(F)cc4)CC3)o2)cc1,76%,79.8%,65.2%,99.1%,85.9%,100%,76.1%,96.1%,97.9%,–
CCOC(=O)C(=Cc1c(-c2ccccc2)[nH]c2ccccc12)C(=O)OCC,36.5%,31%,48.4%,106%,-16% (active),41.6%,43.5%,57.3%,62.5%,–
O=C(Nc1cccc(-c2cccc(F)c2)c1)C1CCN(Cc2cccc3cccnc23)CC1,19.5%,0.443% (active),53.6%,77%,51.1%,35.2%,-44.8% (active),3.29% (active),-40.2% (active),–
COc1cc(C(=O)Nc2cc(OC)c3ccn(C)c3c2)cc2c1C[C@]1(C)CC[C@@H](O)C(C)(C)[C@H]1O2,20.9%,5.58% (active),-9.5% (active),33.3%,3.01% (active),-34.8% (active),–,-14.6% (active),13.4%,–
COc1cc(/C=C/C(=O)/C=C/c2cc3ccc(Cl)cc3[nH]c2=O)ccc1O,52.4%,5.63% (active),74.4%,76.5%,56.2%,60.8%,53.1%,19.8%,98.8%,–
COc1ccccc1N1CCN(CCCOc2ccc(C(=O)/C=C3/C(=O)Nc4ccccc43)cc2)CC1,74.7%,25.8%,85.1%,84.6%,40.9%,-36.1% (active),56.1%,55.5%,86.1%,–
CN(C)C1=NCCN1,108%,88.3%,75.8%,111%,80%,103%,102%,99.2%,113%,–
CCCNc1nc(C)[nH]c(=O)c1S,96.5%,108%,91.2%,93.1%,87.4%,110%,113%,91%,114%,–
CC(=O)OCC1OC(OC2C(COC(C)=O)OC(OCCC[S-])C(OC(C)=O)C2OC(C)=O)C(OC(C)=O)C(OC(C)=O)C1OC(C)=O.[Au+].c1ccc(CN2[CH-]N(Cc3ccccc3)C(c3ccccc3)=C2c2ccccc2)cc1 (stereo unspecified),25.6%,15.7%,45.5%,23.2%,17.7%,-12.6% (active),13.4%,11.3%,28.4%,–
Cc1ccc(C2=N[C@H]3CCC[C@@H]3N(c3ccccc3)C(C(Cl)Cl)=N2)cc1,99%,89.7%,77%,113%,101%,104%,105%,87.9%,101%,–
COc1ccc2[nH]c(-c3ccccc3)c(C=C(C#N)C#N)c2c1,36.3%,17.2%,-5.72% (active),73.2%,13.2%,8.94% (active),22.1%,42.6%,44%,–
CCOC(=O)NC(Cc1ccccc1)c1ccccc1 (stereo unspecified),106%,97.5%,100%,104%,94.7%,104%,97.5%,94.9%,115%,–
O=C(CN1N=C(c2ccc(F)cc2)CCC1=O)Nc1nc2ccccc2s1,86%,1.85% (active),-49.1% (active),94.4%,5.7% (active),89.3%,79.6%,-89.5% (active),100%,–
Cc1ccccc1NC(=O)c1sc2nc(C)c(C(C)O)cc2c1N (stereo unspecified),35.3%,3.12% (active),53.9%,32.5%,60.9%,31.4%,25.5%,44.2%,67.2%,–
COc1cc(C2=NN(C(C)=O)C(c3cccc(Nc4ccnc5cc(C(F)(F)F)ccc45)c3)C2)cc(OC)c1OC (stereo unspecified),39.9%,22.1%,76.1%,60.9%,25%,27.8%,69%,53.2%,66.5%,–
Nc1cccc(C(=O)Nc2ccc3c(O)c(N=Nc4ccc(N=Nc5ccc(S(=O)(=O)O)cc5)cc4)c(S(=O)(=O)O)cc3c2)c1,108%,99.1%,87.9%,106%,91.9%,104%,97.4%,101%,107%,–
COc1ccc(-c2nnc(N3CCN(C(=O)CN4CCN(c5ccccc5)CC4)CC3)nc2-c2ccc(OC)cc2)cc1,18.5%,3.46% (active),49.9%,53.5%,7.93% (active),8.21% (active),52.1%,41.2%,56.5%,–
C#Cc1cccc(Nc2ncnc3ccc(NC(=O)c4ccccc4)cc23)c1,65.3%,82.4%,67.2%,89.5%,75.8%,95.5%,95.2%,81.7%,93.9%,–
Sc1cccc2cccnc12,30.1%,15.8%,52.8%,42.7%,43.7%,-10.9% (active),-3.89% (active),7.92% (active),36.3%,–
Cc1cc(Nc2nc(SCc3ccc(C(=O)Nc4ccc(F)cc4N)cc3)nn3cccc23)n[nH]1,22.6%,4.22% (active),29.2%,43.8%,28%,7.54% (active),24.2%,30.1%,68.7%,–
CCc1c(C(=O)N[C@@H](C(=O)OCc2ccccc2)C(C)O)[nH]c2ccc(Cl)cc12 (stereo partly specified),79.3%,72.8%,–,83.6%,82.1%,84.1%,91.4%,81.1%,100%,36.3%
O=C1C(=O)c2c(nc3ccc(C(F)(F)F)cn23)-c2ccccc21,-67.4% (active),-9.93% (active),-97% (active),-84.4% (active),-85% (active),-99.2% (active),–,-65.4% (active),-84.3% (active),–
C#C[C@@]1(O)[C@@H](CO)O[C@@H](n2ccc3c(N)ncnc32)[C@@H]1O,2.94% (active),2.83% (active),-25.6% (active),7.29% (active),-21.4% (active),-52.7% (active),-16.5% (active),-68.6% (active),63.6%,–
